# Values without a mark were called inactive. Inconclusive results are not listed. A call without a number means that no potency is given here. Calls of active or inactive are those of the source. Unless noted, the call rests on the fitted dose curve.
# Key:
# [1] = Nuclear factor erythroid 2-related factor 2/antioxidant responsive element (Nrf2/ARE) small molecule agonists: luciferase reporter gene qHTS assay in human keratinocytes (AID 1919969); further: nearly all actives have a fitted effect of over 35% in size; further: potency means the concentration at half of the fitted maximal effect
# [2] = biological target: Gonadotropin-releasing hormone receptor (Homo sapiens) (UniProt P30968); assay: Human gonadotropin-releasing hormone receptor (GnRHR) small molecule agonists, calcium flux assay in GnRHR-HEK293 cells (AID 1920063); further: nearly all actives have a fitted effect of over 35% in size
# Chain of Gonadotropin-releasing hormone receptor (Homo sapiens) (P30968 whole entry, looked up): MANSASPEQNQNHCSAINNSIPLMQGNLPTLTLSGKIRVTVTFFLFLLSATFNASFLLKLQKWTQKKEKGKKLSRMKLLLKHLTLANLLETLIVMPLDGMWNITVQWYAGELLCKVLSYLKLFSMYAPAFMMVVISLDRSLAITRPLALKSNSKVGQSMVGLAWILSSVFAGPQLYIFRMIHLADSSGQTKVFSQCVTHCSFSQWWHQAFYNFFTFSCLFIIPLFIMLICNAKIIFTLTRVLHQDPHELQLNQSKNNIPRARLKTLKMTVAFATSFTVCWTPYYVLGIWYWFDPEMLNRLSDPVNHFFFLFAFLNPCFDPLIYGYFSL
# In short: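 We seeded human GnRHR-expressing HEK293 cells for 18 hours, loaded them with calcium dye for an hour at 37 C, added test compounds, and recorded fluorescence intensity kinetically for three minutes.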
# [3] = biological target: KiSS-1 receptor (Homo sapiens) (UniProt Q969F8); assay: Human kisspeptin (KISS1R) small molecule agonists, calcium flux assay in KISS1R-HEK293 cells (AID 1920064; active means well fitted activation curve with a large enough effect in the repeat runs)
# Chain of KiSS-1 receptor (Homo sapiens) (Q969F8 whole entry, looked up): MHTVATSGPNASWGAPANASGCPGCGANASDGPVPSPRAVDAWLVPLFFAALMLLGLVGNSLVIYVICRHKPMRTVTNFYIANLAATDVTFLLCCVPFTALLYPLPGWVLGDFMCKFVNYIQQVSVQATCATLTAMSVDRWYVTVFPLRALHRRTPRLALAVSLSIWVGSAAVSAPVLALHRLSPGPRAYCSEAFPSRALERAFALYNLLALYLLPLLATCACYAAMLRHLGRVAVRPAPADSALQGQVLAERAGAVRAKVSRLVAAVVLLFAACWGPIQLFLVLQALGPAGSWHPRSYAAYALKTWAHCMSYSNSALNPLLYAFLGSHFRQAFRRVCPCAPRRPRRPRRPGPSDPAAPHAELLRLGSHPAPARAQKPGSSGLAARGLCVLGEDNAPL
# In short: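 Kinetic calcium assay, 1 s sampling over 3 min at Ex/Em 480/540, in HEK293 cells engineered with human KISS1R; compounds delivered in DMSO after 1 h dye loading.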
# [4] = G protein-coupled receptor (GPCR) small molecule agonists, calcium flux assay: HEK293 wild type cell line counter screen (AID 1920065)
# In short: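 Calcium-sensitive dye, loaded 1 h at 37 C into cells cultured 18 h, reports compound-evoked calcium release as fluorescence (Ex/Em 480/540), measured over 3 min. Agonist mode; 15-point titrations, triplicate.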
# [5] = p53 small molecule agonists, cell-based qHTS assay with human liver microsomes (AID 1963577);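 further: p53 response element beta-lactamase reporter cells with liver microsomes plus NADPH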
# In short: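 HLM-supplemented p53RE-bla reporter assay: 16 h compound exposure at 37 C, microsomes and NADPH each 0.5 mg/mL final, read by fluorescence intensity.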
# [6] = p53 small molecule agonists, cell-based qHTS assay with rat liver microsomes (AID 1963578)
# In short: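 Quantitative HTS of the Tox21 10K library: p53RE-bla cells, rat liver microsomes plus NADPH at 0.5 mg/mL final each, 16 h at 37 C, beta-lactamase fluorescence detection.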
# [7] = p53 small molecule agonists, cell-based qHTS assay with human liver microsomes: qHTS cell viability counter screen (AID 1963579); further: nearly all actives have a fitted effect of over 45% in size
# In short: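 Viability of p53RE-bla cells is measured as CellTiter-Glo luminescence following a 16 h, 37 C incubation with compound, liver microsomes from human donors and NADPH.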
# [8] = p53 small molecule agonists, cell-based qHTS assay with rat liver microsomes: qHTS cell viability counter screen (AID 1963580); further: nearly all actives have a fitted effect of over 45% in size
# In short: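 In HCT-116 cells carrying a p53 response element-bla reporter, compounds were metabolically activated in situ by rat liver microsomes with NADPH over 16 h. Cell ATP content then served as the cytotoxicity measure.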
# [9] = p53 small molecule agonists, cell-based qHTS assay: qHTS cell viability counter screen (AID 1963581); further: nearly all actives have a fitted effect of over 45% in size
# In short: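 Following 5 h attachment, HCT-116 p53RE-bla cells took up compound for 16 h at 37 C; the reporter was read with B/G FRET substrate (2 h RT), and viability then via CellTiter-Glo ATP luminescence.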
# [10] = p53 small molecule agonists, cell-based qHTS assay (AID 1963582; active means well fitted activation curve with a large enough effect in the signal ratio in the repeat runs, not every such curve was filed as active; the % refers to the signal ratio)
# In short: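 In this cell-based concentration-response screen, a p53 response element drives beta-lactamase; cells received DMSO-borne compounds after 5 h culture and were incubated a further 16 h before FRET substrate development.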
# [11] = biological target: 5-hydroxytryptamine receptor 2A (Homo sapiens) (UniProt P28223); assay: 5-hydroxytryptamine receptor 2A (HTR2A) small molecule antagonists, cell-based qHTS assay (AID 1963586); further: nearly all actives have a fitted effect of over 45% in size
# Chain of 5-hydroxytryptamine receptor 2A (Homo sapiens) (P28223 whole entry, looked up): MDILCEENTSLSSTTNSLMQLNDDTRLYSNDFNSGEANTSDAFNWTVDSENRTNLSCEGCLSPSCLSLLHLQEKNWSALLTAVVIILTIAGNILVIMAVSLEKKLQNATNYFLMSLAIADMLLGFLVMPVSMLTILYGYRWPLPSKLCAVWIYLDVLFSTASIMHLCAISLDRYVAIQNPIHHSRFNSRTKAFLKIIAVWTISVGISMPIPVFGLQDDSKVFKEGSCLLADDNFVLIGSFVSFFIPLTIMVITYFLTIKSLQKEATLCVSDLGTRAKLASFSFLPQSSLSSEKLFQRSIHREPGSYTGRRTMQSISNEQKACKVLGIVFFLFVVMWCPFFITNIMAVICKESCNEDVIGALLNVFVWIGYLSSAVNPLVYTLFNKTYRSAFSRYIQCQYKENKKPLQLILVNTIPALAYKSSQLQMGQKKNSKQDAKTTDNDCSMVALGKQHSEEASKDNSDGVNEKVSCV
# In short: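 Antagonist-mode intracellular calcium assay: DOI (4 nM) added after 5 min compound pre-incubation at room temperature to dye-loaded HTR2A-CHO cells. Fluorescence followed for 3 min, sampled every second.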
# [12] = biological target: Muscarinic acetylcholine receptor M1 (Homo sapiens) (UniProt P11229); assay: Cholinergic receptor muscarinic 1 (CHRM1) small molecule agonists, cell-based qHTS assay (AID 1963589); further: nearly all actives have a fitted effect of over 35% in size
# Chain of Muscarinic acetylcholine receptor M1 (Homo sapiens) (P11229 whole entry, looked up): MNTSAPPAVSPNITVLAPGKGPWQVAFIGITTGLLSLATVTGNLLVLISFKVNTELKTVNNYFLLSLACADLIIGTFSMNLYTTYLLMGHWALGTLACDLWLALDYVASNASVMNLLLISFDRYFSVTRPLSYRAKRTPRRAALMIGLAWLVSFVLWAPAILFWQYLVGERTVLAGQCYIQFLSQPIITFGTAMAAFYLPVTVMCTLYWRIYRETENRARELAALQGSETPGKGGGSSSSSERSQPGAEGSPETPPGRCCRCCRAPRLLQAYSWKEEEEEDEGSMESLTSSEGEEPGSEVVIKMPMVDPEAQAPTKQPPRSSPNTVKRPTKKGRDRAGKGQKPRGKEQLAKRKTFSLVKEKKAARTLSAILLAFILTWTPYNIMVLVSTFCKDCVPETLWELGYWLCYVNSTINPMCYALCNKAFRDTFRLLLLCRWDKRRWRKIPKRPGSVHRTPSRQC
# In short: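 Measures agonist-induced intracellular calcium rise. Stable human CHRM1 CHO line, 1 h dye load at 37 C, compounds from DMSO, kinetic fluorescence read.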
# [13] = biological target: Beta-2 adrenergic receptor (Homo sapiens) (UniProt P07550); assay: Adrenergic beta2 receptor (ADRB2) small molecule antagonists, cell-based qHTS assay (AID 1963592); further: series mostly up to about 92 µM; nearly all actives have a fitted effect of over 50% in size
# Chain of Beta-2 adrenergic receptor (Homo sapiens) (P07550 whole entry, looked up): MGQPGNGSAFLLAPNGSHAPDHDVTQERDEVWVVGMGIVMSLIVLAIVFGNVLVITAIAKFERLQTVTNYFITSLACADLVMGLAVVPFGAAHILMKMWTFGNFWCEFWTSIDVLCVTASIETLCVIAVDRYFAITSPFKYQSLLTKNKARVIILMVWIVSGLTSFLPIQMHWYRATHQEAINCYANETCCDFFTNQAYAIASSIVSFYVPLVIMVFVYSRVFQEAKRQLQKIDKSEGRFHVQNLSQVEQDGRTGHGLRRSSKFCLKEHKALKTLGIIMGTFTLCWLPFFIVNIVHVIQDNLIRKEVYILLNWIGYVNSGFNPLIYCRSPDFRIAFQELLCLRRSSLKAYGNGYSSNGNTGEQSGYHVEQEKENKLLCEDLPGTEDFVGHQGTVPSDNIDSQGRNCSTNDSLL
# In short: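 Cells (CHO, stable ADRB2 overexpression) incubated 18-20hr at 37C; compounds added from DMSO; agonist mix (1nM isoproterenol, 100uM IBMX, 25uM Ro-20-1724) added; 0.5hr RT; d2-cAMP and anti-cAMP-cryptate added; 1hr RT; 665/615 nm read.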
# [14] = biological target: Beta-2 adrenergic receptor (Homo sapiens) (UniProt P07550); assay: Adrenergic beta2 receptor (ADRB2) small molecule agonists, cell-based qHTS assay (AID 1963593);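 further: CHO cells stably overexpressing human ADRB2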
# In short: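 CHO cells stably over-expressing ADRB2 were plated overnight at 37C, then dosed with compounds plus a stimulation mix containing 100uM IBMX and 25uM Ro-20-1724 for 0.5hr at room temperature. cAMP was measured by HTRF competition, 1hr.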
# [15] = biological target: D(2) dopamine receptor (Homo sapiens) (UniProt P14416); assay: Dopamine D2 receptor (DRD2) small molecule agonists, cell-based qHTS assay (AID 1963594); further: nearly all actives have a fitted effect of over 35% in size; further: potency means the concentration at half of the fitted maximal effect
# Chain of D(2) dopamine receptor (Homo sapiens) (P14416 whole entry, looked up): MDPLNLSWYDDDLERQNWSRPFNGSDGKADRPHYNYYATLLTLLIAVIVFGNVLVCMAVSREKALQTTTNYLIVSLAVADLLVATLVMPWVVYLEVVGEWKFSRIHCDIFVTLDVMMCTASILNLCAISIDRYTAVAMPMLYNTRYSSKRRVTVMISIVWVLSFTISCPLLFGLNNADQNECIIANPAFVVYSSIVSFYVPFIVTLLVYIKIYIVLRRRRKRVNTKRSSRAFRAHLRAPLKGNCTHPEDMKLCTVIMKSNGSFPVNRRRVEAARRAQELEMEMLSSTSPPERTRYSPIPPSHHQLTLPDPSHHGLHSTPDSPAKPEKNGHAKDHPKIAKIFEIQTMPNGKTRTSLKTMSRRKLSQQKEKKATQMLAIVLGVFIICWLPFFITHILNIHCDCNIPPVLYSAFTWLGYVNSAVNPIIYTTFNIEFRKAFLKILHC
# In short: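 HEK293 cells stably expressing DRD2 were cultured 24 h at 37 C, then given Ro20-1724 (0.1 mM final) and compounds for 10 min at room temperature. NKH477 (200nM) was then added for 30 min. cAMP was read by HTRF.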
# [16] = biological target: D(2) dopamine receptor (Homo sapiens) (UniProt P14416); assay: Dopamine D2 receptor (DRD2) small molecule antagonists, cell-based qHTS assay (AID 1963595; active means well fitted inhibition curve with a large enough effect in the signal ratio in the repeat runs, with a control signal flat; the % refers to the signal ratio)
# In short: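 HEK293 cells stably expressing DRD2, preincubated with 0.1 mM Ro20-1724 and compounds 10 min, were stimulated with 200 nM NKH477 plus 12 nM quinpirole for 30 min at room temperature; cAMP measured by HTRF (665/620 nm).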
# [17] = biological target: Muscarinic acetylcholine receptor M1 (Homo sapiens) (UniProt P11229); assay: Cholinergic receptor muscarinic 1 (CHRM1) small molecule antagonists, cell-based qHTS assay (AID 1963588); further: nearly all actives have a fitted effect of over 40% in size
# In short: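 CHRM1-CHO calcium-flux assay, antagonist mode. Cells were seeded 18 h, dye-loaded 1 h at 37 C and given compound for 5 min at RT, then acetylcholine was added at 50nM. FDSS fluorescence was read 3 min; 15 concentrations, three runs.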
# [18] = cAMP Responsive Elements (CRE) small molecule agonists, cell-based qHTS assay (AID 1963590)
# In short: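 A CRE-responsive beta-lactamase reporter in HEK 293T cells was used. Treatment ran 3 h at 37 C; detection used LiveBLAzer B/G FRET substrate for 2 h at room temperature.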
# [19] = cAMP Responsive Elements (CRE) small molecule antagonists, cell-based qHTS assay (AID 1963591; active means well fitted inhibition curve with a large enough effect in the signal ratio in the repeat runs, not every such curve was filed as active; the % refers to the signal ratio)
# In short: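 HEK293T cells carrying a CRE-driven beta-lactamase reporter receive compound and NKH477 (0.25 uM final) for 3 h. Fluorescence from LiveBLAzer B/G FRET substrate is read after 2 h at room temperature.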
# [20] = biological target: 5-hydroxytryptamine receptor 2A (Homo sapiens) (UniProt P28223); assay: 5-hydroxytryptamine receptor 2A (HTR2A) small molecule agonists, cell-based qHTS assay (AID 1963587); further: nearly all actives have a fitted effect of over 30% in size
# In short: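 HTR2A-CHO cells, plated 18 h at 37 C/5% CO2, dye-loaded 1 h at 37 C; compounds in DMSO added by pin tool (agonist mode). Intracellular calcium flux read as kinetic fluorescence on FDSS over 2 min at 1 s intervals.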
smiles,measurement,setting,value
CCCCOCCOC(=O)COc1ccc(Cl)cc1Cl,Potency,[1],inactive
same,Potency,[2],inactive
same,outcome,[3],inactive
same,outcome,[4],inactive
same,Potency,[5],inactive
same,Potency,[6],inactive
same,Potency,[7],inactive
same,Potency,[8],inactive
same,Potency,[9],inactive
same,Potency,[10],inactive
same,Potency,[11],inactive
same,Potency,[12],inactive
same,Potency,[13],inactive
same,Potency,[14],inactive
same,Potency,[15],inactive
same,Potency,[16],inactive
N[C@@H](Cc1cc(I)c(O)c(I)c1)C(=O)O,Potency,[1],inactive
same,Potency,[2],inactive
same,outcome,[3],inactive
same,outcome,[4],inactive
same,Potency,[5],inactive
same,Potency,[6],inactive
same,Potency,[7],inactive
same,Potency,[8],inactive
same,Potency,[10],inactive
same,Potency,[11],inactive
same,Potency,[17],inactive
same,Potency,[12],inactive
same,Potency,[18],inactive
same,Potency,[19],inactive
same,Potency,[13],inactive
same,Potency,[16],inactive
O=C1CCCCCCCCCCC(=O)OCCO1,Potency,[1],inactive
same,Potency,[2],inactive
same,outcome,[3],inactive
same,outcome,[4],inactive
same,Potency,[5],inactive
same,Potency,[6],inactive
same,Potency,[7],inactive
same,Potency,[8],inactive
same,Potency,[9],inactive
same,Potency,[10],inactive
same,Potency,[11],inactive
same,Potency,[17],inactive
same,Potency,[13],inactive
same,Potency,[15],inactive
same,Potency,[16],inactive
CCN(CCO)CCCC(C)Nc1ccnc2cc(Cl)ccc12 (stereo not given),"activity, positive = activation",[1],-5.51% [at 8.39 µM]
same,activity change,[2],"-0.334% [at 5.22 µM, hits give high values]"
same,activation,[3],-0.232% [at 6.97 µM]
same,activation,[4],-1.14% [at 5.23 µM]
same,activation,[5],9.14% [at 5.99 µM]
same,activation,[6],0.449% [at 5.99 µM]
same,"activity change, negative = cytotoxicity",[7],-18.4% [at 5.99 µM]
same,"activity change, negative = cytotoxicity",[8],-0.0605% [at 5.99 µM]
same,"activity change, negative = cytotoxicity",[9],14.7% [at 5.99 µM]
same,activation,[10],0.694% [at 5.99 µM]
same,activation,[18],0.273% [at 8.39 µM]
same,"activity change, negative = inhibition",[13],1.52% [at 8.39 µM]
same,activation,[14],0.519% [at 8.39 µM]
same,activation,[15],4.56% [at 8.39 µM]
same,"activity change, negative = inhibition",[16],12.2% [at 8.38 µM]
CO[C@@H]1[C@H](OC(=O)/C=C/C=C/C=C/C=C/C(=O)O)CC[C@]2(CO2)[C@H]1[C@@]1(C)O[C@@H]1CC=C(C)C,Potency,[1],61.1 µM (active)
same,Potency,[2],inactive
same,outcome,[3],inactive
same,outcome,[4],inactive
same,Potency,[5],inactive
same,Potency,[6],inactive
same,Potency,[7],inactive
same,Potency,[8],inactive
same,Potency,[9],inactive
same,Potency,[20],inactive
same,Potency,[17],inactive
same,Potency,[12],inactive
same,Potency,[18],inactive
same,Potency,[13],inactive
same,Potency,[14],inactive
same,Potency,[16],inactive
CC(=O)O[C@H]1CC[C@@]2(C)C(=CC[C@@H]3[C@@H]2CC[C@]2(C)C(C(C)=O)=CC[C@@H]32)C1,Potency,[1],inactive
same,Potency,[2],inactive
same,outcome,[3],inactive
same,outcome,[4],inactive
same,Potency,[5],inactive
same,Potency,[6],inactive
same,Potency,[7],inactive
same,Potency,[8],inactive
same,Potency,[9],inactive
same,Potency,[10],inactive
same,Potency,[20],inactive
same,Potency,[12],inactive
same,Potency,[18],inactive
same,Potency,[19],inactive
same,Potency,[13],inactive
same,Potency,[14],inactive
same,Potency,[16],inactive
Nc1nc2c(ncn2COC(CO)CO)c(=O)[nH]1,Potency,[1],inactive
same,Potency,[2],inactive
same,outcome,[3],inactive
same,outcome,[4],inactive
same,Potency,[5],inactive
same,Potency,[6],inactive
same,Potency,[7],inactive
same,Potency,[8],inactive
same,Potency,[9],inactive
same,Potency,[10],inactive
same,Potency,[18],inactive
same,Potency,[19],inactive
same,Potency,[14],inactive
same,Potency,[15],1.14 µM (active)
same,Potency,[16],inactive

# Source: PubChem BioAssay (Tox21)
